Test results: the supplement of paper PMC11732987, “Enantioselective OTUD7B fragment discovery through chemoproteomics screening and high-throughput optimisation” (Communications Chemistry, 2025)

Key:
Experiment in all cases: log2 ratio of Biotin-Ahx-Ub-VS probe labelling (fragment/DMSO); higher = less target engagement (more negative = stronger competition), active = hit call of the paper (q ≤ 0.05, log2 ratio ≤ -1)
Settings in all cases: compound concentration: 200 uM; treatment time: 3 h
USP34 = USP34 (UniProt Q70CQ2)
USP34, sequence (Q70CQ2 whole entry, the tested form may be a part): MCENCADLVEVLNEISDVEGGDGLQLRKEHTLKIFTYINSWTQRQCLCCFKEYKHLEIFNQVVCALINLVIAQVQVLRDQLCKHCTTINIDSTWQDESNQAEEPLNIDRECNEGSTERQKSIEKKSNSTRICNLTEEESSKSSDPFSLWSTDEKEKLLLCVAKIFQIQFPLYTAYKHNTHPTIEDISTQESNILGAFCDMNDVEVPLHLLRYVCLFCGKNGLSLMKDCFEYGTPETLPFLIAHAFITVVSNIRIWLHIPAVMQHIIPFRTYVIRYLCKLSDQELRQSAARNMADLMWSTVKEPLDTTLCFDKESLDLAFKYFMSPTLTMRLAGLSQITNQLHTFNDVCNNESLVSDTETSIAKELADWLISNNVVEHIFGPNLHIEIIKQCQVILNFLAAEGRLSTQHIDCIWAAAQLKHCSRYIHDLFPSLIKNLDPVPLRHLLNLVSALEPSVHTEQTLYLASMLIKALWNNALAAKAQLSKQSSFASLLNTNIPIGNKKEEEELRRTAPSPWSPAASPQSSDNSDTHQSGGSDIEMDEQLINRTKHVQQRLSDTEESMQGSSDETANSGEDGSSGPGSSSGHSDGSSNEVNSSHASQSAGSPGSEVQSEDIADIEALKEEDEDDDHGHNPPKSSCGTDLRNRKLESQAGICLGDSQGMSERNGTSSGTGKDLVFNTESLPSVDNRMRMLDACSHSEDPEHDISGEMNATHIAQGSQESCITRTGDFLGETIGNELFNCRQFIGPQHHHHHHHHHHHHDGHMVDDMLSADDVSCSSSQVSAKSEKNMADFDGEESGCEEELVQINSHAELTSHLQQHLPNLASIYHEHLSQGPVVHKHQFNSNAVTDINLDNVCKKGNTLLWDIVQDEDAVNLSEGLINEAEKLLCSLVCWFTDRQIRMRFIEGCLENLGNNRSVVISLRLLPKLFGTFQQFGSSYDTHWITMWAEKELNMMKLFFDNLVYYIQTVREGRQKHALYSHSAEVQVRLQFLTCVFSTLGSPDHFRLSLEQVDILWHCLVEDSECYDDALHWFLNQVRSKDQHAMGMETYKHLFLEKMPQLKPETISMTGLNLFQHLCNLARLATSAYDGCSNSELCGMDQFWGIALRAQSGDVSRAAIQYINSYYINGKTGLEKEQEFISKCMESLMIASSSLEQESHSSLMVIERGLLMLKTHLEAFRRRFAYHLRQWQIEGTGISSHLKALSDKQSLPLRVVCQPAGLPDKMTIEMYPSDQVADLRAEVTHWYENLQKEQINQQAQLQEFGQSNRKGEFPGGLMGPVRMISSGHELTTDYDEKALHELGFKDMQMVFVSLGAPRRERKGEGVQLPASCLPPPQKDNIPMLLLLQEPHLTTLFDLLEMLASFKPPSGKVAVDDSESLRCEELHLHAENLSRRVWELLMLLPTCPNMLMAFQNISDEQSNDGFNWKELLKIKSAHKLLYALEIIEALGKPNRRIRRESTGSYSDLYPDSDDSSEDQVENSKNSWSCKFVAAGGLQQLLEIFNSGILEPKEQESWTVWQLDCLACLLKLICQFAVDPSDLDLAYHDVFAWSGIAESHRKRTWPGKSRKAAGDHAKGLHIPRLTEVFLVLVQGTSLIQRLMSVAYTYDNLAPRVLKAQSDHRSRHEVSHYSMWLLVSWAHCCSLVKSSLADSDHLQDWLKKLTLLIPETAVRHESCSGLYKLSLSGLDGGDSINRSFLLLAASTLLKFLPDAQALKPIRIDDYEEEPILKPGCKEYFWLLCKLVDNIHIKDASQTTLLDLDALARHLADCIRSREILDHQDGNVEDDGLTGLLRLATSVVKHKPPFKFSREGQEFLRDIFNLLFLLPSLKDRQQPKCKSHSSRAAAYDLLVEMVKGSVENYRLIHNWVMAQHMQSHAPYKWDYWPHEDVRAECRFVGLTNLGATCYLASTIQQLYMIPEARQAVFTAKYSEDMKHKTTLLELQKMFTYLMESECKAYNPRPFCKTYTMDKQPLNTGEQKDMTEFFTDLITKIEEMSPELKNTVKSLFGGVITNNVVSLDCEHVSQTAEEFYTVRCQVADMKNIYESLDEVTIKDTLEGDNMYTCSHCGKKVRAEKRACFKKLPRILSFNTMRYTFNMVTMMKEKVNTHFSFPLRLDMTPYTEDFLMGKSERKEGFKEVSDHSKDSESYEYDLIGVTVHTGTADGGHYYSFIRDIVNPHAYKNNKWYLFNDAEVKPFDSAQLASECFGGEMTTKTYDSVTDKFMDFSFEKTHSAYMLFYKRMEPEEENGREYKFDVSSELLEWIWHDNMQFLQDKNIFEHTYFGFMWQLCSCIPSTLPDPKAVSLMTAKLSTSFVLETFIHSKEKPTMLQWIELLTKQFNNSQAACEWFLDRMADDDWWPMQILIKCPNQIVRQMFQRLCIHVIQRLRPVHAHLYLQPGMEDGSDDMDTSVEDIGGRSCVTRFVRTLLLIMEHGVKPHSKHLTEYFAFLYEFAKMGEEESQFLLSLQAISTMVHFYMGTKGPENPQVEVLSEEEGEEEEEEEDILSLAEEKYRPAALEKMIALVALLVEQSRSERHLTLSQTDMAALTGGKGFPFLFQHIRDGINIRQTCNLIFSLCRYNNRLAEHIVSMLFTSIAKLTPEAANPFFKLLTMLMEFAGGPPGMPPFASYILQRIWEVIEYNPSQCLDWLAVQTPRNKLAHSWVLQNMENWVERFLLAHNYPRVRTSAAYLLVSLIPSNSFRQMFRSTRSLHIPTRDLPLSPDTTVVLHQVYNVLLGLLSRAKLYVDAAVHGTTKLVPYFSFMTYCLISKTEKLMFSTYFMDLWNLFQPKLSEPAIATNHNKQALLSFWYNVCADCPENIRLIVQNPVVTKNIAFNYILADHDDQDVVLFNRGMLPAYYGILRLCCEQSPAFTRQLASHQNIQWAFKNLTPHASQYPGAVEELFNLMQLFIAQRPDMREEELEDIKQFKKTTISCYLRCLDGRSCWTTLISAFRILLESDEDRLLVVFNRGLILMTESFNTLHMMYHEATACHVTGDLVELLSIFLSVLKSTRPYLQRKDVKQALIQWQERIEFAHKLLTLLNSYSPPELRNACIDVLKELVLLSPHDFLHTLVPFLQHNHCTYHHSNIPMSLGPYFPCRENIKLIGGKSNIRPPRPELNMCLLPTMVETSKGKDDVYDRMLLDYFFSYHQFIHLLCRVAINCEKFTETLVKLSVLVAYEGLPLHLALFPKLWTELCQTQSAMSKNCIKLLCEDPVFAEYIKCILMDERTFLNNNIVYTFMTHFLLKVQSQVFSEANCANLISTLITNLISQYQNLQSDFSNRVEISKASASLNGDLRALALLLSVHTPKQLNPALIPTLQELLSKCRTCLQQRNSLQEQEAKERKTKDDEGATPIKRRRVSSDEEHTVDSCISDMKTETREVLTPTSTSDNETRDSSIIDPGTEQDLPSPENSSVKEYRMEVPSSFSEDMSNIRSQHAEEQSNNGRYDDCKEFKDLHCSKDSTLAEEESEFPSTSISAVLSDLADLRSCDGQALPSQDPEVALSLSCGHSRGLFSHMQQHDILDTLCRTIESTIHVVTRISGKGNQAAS
Method in brief: (§1)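 HEK293T lysate in Tris/CHAPS/IGEPAL buffer with protease inhibitors (495 µg per sample) was given fragment at 200 µM or vehicle for 3 h, in triplicate. It then received Biotin-Ahx-Ub-VS at 0.5 µM final for 1 h. Labelled DUBs were NeutrAvidin-enriched, digested with LysC and trypsin, and run by diaPASEF LC-MS/MS. Values are average log2 fragment/vehicle ratios by unpaired t-test on global-median-normalised Spectronaut quantities of proteins with ≥2 unique peptides.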

USP36 = biological target: T1, USP36 (UniProt Q9P275)
T1 sequence (whole entry): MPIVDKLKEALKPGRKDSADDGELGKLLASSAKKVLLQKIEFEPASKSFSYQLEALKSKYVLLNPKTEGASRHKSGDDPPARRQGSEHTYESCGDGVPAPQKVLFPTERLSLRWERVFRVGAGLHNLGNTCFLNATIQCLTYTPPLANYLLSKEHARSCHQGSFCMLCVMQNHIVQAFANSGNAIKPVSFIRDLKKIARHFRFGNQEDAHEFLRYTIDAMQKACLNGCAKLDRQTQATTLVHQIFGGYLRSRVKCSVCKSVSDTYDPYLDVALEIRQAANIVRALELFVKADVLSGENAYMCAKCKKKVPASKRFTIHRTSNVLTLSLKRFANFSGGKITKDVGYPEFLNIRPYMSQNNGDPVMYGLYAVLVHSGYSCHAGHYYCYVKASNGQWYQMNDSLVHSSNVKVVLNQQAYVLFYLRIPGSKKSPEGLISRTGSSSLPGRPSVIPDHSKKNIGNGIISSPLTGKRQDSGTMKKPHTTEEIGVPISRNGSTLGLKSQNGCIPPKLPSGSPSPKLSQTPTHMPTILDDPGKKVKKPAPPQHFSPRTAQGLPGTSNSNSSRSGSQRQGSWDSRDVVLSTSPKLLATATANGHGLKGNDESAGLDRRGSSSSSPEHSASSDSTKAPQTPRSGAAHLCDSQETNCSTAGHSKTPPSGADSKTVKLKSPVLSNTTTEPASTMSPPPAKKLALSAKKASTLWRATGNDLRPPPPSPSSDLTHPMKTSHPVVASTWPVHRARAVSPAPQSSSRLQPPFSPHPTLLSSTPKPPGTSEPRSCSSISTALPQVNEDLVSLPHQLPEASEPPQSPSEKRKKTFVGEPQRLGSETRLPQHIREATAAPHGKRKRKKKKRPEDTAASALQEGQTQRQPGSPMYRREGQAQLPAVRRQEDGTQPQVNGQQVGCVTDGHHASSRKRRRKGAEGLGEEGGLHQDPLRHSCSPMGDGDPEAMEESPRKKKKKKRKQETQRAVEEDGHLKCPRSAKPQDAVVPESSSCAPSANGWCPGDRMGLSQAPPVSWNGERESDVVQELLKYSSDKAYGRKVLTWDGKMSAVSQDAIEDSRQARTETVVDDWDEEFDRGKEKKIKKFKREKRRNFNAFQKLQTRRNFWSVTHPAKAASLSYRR
Method in brief: as §1

USP38 = biological target: T2, USP38 (UniProt Q8NB14)
T2 sequence (whole entry): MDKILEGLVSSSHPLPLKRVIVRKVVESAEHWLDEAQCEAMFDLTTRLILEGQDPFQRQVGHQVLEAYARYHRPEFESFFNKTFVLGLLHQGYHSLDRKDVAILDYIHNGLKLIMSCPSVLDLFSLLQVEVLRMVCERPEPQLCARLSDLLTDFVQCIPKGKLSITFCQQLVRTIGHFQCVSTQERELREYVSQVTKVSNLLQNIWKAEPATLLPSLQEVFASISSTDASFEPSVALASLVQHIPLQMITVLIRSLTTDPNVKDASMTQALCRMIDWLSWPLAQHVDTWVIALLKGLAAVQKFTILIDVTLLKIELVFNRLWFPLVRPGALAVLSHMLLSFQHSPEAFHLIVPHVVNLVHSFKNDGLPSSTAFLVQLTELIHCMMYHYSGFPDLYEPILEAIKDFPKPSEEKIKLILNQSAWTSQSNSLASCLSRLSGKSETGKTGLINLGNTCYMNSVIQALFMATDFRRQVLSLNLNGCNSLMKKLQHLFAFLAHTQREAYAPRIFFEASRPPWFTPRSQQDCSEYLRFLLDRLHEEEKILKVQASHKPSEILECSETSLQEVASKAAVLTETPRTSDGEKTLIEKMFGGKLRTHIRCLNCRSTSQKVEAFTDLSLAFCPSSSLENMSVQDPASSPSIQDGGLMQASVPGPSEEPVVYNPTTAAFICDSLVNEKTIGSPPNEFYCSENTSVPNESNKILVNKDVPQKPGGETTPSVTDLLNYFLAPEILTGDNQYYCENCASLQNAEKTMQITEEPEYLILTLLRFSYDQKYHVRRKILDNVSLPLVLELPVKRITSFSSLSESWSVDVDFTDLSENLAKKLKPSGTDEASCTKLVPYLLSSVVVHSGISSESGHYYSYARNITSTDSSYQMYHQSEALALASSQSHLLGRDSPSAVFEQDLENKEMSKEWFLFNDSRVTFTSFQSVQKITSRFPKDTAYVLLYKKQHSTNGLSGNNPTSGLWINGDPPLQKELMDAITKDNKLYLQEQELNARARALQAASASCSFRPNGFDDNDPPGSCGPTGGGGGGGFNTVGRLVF
Method in brief: as §1

USP39 = biological target: T3, USP39 (UniProt Q53GS9)
T3 sequence (whole entry): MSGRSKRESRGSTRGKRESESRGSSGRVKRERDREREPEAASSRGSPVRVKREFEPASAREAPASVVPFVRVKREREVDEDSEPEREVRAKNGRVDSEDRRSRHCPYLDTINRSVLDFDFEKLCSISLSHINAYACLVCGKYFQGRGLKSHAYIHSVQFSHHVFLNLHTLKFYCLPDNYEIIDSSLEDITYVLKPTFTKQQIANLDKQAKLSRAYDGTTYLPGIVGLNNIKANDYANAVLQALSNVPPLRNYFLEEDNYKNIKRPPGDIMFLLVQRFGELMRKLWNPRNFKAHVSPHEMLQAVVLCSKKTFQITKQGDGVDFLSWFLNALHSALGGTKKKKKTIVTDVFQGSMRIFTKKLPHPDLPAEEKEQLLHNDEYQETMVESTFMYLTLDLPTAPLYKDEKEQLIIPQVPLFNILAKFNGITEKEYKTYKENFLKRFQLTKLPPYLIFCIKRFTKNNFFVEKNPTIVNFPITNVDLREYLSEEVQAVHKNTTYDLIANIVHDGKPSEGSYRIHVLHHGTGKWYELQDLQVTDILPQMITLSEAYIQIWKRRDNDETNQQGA
Method in brief: as §1

USP4 = biological target: T4, USP4 (UniProt Q13107)
T4 sequence (whole entry): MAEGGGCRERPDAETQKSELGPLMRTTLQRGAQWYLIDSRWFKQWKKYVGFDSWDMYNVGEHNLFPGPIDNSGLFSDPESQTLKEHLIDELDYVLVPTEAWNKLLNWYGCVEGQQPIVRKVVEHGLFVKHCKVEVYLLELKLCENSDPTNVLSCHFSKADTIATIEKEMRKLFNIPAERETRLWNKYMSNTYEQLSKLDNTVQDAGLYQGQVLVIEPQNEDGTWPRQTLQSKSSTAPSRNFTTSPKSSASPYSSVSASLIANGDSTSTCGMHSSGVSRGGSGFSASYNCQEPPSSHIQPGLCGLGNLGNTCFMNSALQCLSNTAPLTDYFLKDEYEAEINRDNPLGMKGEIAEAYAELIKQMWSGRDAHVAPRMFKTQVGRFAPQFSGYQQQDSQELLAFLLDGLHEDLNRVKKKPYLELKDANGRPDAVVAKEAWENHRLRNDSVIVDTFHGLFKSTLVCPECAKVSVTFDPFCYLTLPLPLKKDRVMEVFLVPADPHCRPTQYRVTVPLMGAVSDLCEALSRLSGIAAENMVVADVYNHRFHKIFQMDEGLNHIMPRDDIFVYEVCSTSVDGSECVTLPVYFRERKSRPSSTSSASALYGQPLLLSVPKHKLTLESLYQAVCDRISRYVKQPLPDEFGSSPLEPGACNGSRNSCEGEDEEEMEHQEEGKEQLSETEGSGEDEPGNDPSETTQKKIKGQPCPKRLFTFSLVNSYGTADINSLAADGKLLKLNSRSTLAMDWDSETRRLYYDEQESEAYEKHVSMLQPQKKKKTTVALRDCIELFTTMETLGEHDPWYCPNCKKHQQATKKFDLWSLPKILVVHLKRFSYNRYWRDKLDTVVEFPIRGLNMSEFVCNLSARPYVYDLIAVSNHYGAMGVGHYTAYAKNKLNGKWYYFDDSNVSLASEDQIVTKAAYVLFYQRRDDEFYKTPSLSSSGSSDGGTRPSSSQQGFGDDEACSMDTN
Method in brief: as §1

Measured: log2 ratio of Biotin-Ahx-Ub-VS probe labelling

CS(=O)(=O)c1ccc(NC(=O)CCl)cc1
inactive: USP34 0.0382 | USP36 0.166 | USP38 0.0532 | USP39 -0.186 | USP4 -0.0813
